From PubChem BioAssay (Tox21)
Records with an inconclusive call do not appear. Activity calls are given as the source filed them. Unless noted, calls follow the shape of the dose curve; as a rule, active = well fitted curve in the direction sought with a large enough effect in the repeat runs; inconclusive = weak or mixed curves; inactive = no such curve, though single readings can be large; an effect the other way counts as inactive or inconclusive.

Key:
[1] = qHTS assay to identify small molecule agonists of the peroxisome proliferator-activated receptor delta (PPARd) signaling pathway - cell viability counter screen (AID 743211); also: nearly all actives have a fitted effect of over 55% in size
How it was run: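 Viability of GeneBLAzer PPARd UAS-bla HEK293H cells was assessed after 17 h compound incubation at 37C, using CellTiter-Glo reagent added after the reporter read and luminescence recorded 30 min later.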

[2] = biological target: Peroxisome proliferator-activated receptor delta (Homo sapiens) (UniProt Q03181); assay: qHTS assay to identify small molecule agonists of the peroxisome proliferator-activated receptor delta (PPARd) signaling pathway (AID 743212; calls by dose curve)
Sequence of Peroxisome proliferator-activated receptor delta (Homo sapiens) (Q03181 whole entry, looked up): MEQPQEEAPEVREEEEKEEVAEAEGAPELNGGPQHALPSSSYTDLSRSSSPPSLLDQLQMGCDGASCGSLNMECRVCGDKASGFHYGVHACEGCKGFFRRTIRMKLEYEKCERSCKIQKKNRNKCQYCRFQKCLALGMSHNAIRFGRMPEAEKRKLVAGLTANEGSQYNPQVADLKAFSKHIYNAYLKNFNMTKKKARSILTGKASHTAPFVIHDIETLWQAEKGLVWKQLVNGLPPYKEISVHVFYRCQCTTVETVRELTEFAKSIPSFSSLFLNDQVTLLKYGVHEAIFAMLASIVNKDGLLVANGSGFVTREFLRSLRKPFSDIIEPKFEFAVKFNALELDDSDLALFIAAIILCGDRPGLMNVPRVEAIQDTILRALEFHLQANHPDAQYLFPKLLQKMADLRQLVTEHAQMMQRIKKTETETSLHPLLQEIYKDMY
How it was run: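 Read-out: beta-lactamase FRET fluorescence after 2 h room-temperature incubation with LiveBLAzer B/G substrate. Cells were HEK293H carrying a UAS-bla reporter for PPARd, treated at 37 C with DMSO-dissolved compounds.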

[3] = qHTS assay to identify small molecule antagonists of the peroxisome proliferator-activated receptor delta (PPARd) signaling pathway - cell viability counter screen (AID 743213); also: nearly all actives have a fitted effect of over 50% in size
How it was run: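 Same-well viability: cells pre-incubated 5 h, dosed with compound plus 300 nM L165041, kept 17 h at 37 C, FRET substrate 2 h RT, then CellTiter-Glo 30 min RT and luminescence.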

[4] = biological target: Peroxisome proliferator-activated receptor delta (Homo sapiens) (UniProt Q03181); assay: qHTS assay to identify small molecule antagonists of the peroxisome proliferator-activated receptor delta (PPARd) signaling pathway (AID 743215; active = well fitted inhibition curve with a large enough effect in the signal ratio in the repeat runs, not every such curve was filed as active; the % refers to the signal ratio;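 also: cells stimulated with agonist L165041 at 300 nM final during compound exposure; series mostly up to about 62 µM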)
How it was run: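 Agonist L165041 (300 nM final) added with compound to PPARd-bla HEK293H UAS-bla reporter cells; 17 h incubation at 37 C. Read-out: LiveBLAzer FRET substrate, 2 h at room temperature, fluorescence intensity.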

[5] = biological target: Bile acid receptor (Homo sapiens) (UniProt Q96RI1); assay: qHTS assay to identify small molecule antagonists of the farnesoid-X-receptor (FXR) signaling pathway (AID 743217; active = well fitted inhibition curve with a large enough effect in the signal ratio in the repeat runs, not every such curve was filed as active; the % refers to the signal ratio)
Sequence of Bile acid receptor (Homo sapiens) (Q96RI1 whole entry, looked up): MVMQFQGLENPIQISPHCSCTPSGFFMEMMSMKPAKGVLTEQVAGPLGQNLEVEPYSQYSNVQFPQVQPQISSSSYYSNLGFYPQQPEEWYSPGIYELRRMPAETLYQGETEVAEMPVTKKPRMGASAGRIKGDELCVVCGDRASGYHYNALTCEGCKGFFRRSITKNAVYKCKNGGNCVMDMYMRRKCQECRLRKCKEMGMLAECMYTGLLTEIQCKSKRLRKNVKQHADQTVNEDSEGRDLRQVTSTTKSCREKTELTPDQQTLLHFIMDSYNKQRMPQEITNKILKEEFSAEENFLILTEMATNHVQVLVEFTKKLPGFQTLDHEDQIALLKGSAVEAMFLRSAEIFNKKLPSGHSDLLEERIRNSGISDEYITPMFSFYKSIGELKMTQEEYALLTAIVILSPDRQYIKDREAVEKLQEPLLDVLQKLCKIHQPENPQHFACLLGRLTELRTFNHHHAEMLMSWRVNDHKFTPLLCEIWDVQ
How it was run: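 Antagonist mode: chenodeoxycholic acid at 50 uM final stimulates a UAS-driven beta-lactamase reporter in HEK 293T FXR-bla cells during 16 h, 37C compound exposure. Read-out is FRET substrate fluorescence after 2 h at room temperature.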

[6] = qHTS assay to identify small molecule agonists of the farnesoid-X-receptor (FXR) signaling pathway - cell viability counter screen (AID 743218); also: nearly all actives have a fitted effect of over 45% in size
How it was run: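 Viability counter screen in the same wells: CellTiter-Glo luminescence, 30 min room-temperature incubation, measured after the beta-lactamase read. Cells were GeneBLAzer FXR-UAS-bla HEK 293T, compound-treated 16 h at 37C.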

[7] = biological target: Bile acid receptor (Homo sapiens) (UniProt Q96RI1); assay: qHTS assay to identify small molecule agonists of the farnesoid-X-receptor (FXR) signaling pathway (AID 743220; active = well fitted activation curve with a large enough effect in the signal ratio in the repeat runs, not every such curve was filed as active; the % refers to the signal ratio)
How it was run: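 FXR-UAS-bla HEK 293T cells carrying a UAS-driven beta-lactamase reporter were plated for 5 h at 37C/5% CO2, then exposed to DMSO-dissolved Tox21 10K compounds for 16 h at 37C. A LiveBLAzer B/G FRET substrate was loaded for 2 h at room temperature before fluorescence reading.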

[8] = qHTS assay to identify small molecule antagonists of the farnesoid-X-receptor (FXR) signaling pathway - cell viability counter screen (AID 743221; active = well fitted cell-killing curve with a large enough effect in the repeat runs, not every such curve was filed as active; also: nearly all actives have a fitted effect of over 50% in size)
How it was run: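 Quantitative HTS of the Tox21 10K library run in parallel with the beta-lactamase reporter read. HEK 293T cells carrying a UAS-driven bla reporter got compound and 50 uM CDCA (final) for 16 h; ATP-based luminescence followed.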

[9] = biological target: Vitamin D3 receptor (Homo sapiens) (UniProt P11473); assay: qHTS assay to identify small molecule agonists of the vitamin D receptor (VDR) signaling pathway (AID 743222; calls by dose curve)
Sequence of Vitamin D3 receptor (Homo sapiens) (P11473 whole entry, looked up): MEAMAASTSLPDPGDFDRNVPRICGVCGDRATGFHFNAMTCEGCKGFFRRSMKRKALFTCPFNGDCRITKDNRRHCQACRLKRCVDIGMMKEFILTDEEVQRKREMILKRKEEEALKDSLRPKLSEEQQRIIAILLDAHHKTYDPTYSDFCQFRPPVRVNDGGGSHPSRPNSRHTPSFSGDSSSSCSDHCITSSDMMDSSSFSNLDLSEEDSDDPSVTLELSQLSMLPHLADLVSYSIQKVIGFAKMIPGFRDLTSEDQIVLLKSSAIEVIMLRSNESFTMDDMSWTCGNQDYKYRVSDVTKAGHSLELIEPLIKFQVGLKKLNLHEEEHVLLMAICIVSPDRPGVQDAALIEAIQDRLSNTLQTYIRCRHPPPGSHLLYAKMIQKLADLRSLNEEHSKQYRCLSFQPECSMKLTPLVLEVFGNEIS
How it was run: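 Agonist mode, beta-lactamase reporter: fluorescence from LiveBLAzer B/G FRET substrate (2 h, room temperature) read after 16 h compound treatment at 37 C of VDR-bla cells, which were pre-incubated 4 h after seeding.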

[10] = qHTS assay to identify small molecule antagonists of the vitamin D receptor (VDR) signaling pathway - cell viability counter screen (AID 743225); also: nearly all actives have a fitted effect of over 50% in size
How it was run: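 Cells (VDR-UAS-bla HEK 293T) are plated, rested 4 h at 37C, dosed with compound and 3 nM final 1-alpha,25-dihydroxy vitamin D3, and incubated 16 h. Viability is taken from CellTiter-Glo luminescence in the reporter wells.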

[11] = qHTS assay to identify small molecule agonists of the NFkB signaling pathway (AID 1159509; active = well fitted curve in the direction sought with a large enough effect in the signal ratio in the repeat runs, not every such curve was filed as active; the % refers to the signal ratio; also: series mostly up to about 61 µM)
How it was run: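 Readout: FRET fluorescence, 405 nm excitation, 460/530 nm emission; beta-lactamase expression disrupts FRET. Cells: ME-180 stably carrying NF-kB-driven bla reporter. Compound exposure 5 hr, 37 C, 5% CO2.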

[12] = qHTS assay to identify small molecule agonists of the endoplasmic reticulum stress response signaling pathway (AID 1159516; active = well fitted activation curve with a large enough effect in the signal ratio in the repeat runs, not every such curve was filed as active; the % refers to the signal ratio)
How it was run: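 Ratiometric FRET readout (405 nm excitation; 460 and 530 nm emission) of a beta-lactamase gene driven by the ER stress response element, after 2 hr substrate loading. HeLa ESRE-bla cells were seeded overnight and treated with compounds for only 5 hr at 37 C.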

[13] = qHTS assay to identify small molecule agonists of the endoplasmic reticulum stress response signaling pathway - cell viability counter screen (AID 1159517; calls by dose curve; also: series mostly up to about 61 µM; nearly all actives have a fitted effect of over 50% in size)
How it was run: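 Steps: seed 1,500 ESRE-bla HeLa cells per well; incubate overnight at 37 C, 5% CO2; add compounds in DMSO for 5 hr; run FRET substrate 2 hr RT; add CellTiter-Glo, wait 30 min, read luminescence.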

[14] = qHTS assay to identify small molecule antagonists of the retinoid-related orphan receptor gamma (ROR-gamma) signaling pathway - cell viability counter screen (AID 1159520); also: nearly all actives have a fitted effect of over 50% in size
How it was run: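 Tet-on ROR gamma CHO cells were given compounds for 2 hr, then doxycycline hyclate at 1 uM final, and incubated 16 hr at 37 C. Viability was measured as ATP content by CellTiter-Glo luminescence.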

[15] = biological target: Nuclear receptor ROR-gamma (Homo sapiens) (UniProt P51449); assay: qHTS assay to identify small molecule antagonists of the retinoid-related orphan receptor gamma (ROR-gamma) signaling pathway (AID 1159521)
How it was run: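 RORγ antagonism is scored from reduced reporter luminescence in Tet-on CHO cells. Induction used 1 uM final doxycycline hyclate for 16 h at 37 C, following a 2 h compound exposure.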

[16] = qHTS assay to identify small molecule agonists of the AP-1 signaling pathway - cell viability counter screen (AID 1159525; calls by dose curve; also: nearly all actives have a fitted effect of over 55% in size)
How it was run: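 Same-well cytotoxicity counter screen of the Tox21 10K library in ME-180 cells. The readout is ATP-dependent luminescence after 5 h compound treatment. Data are normalised to DMSO and tetra n-octyl ammonium bromide controls.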

[17] = qHTS assay to identify small molecule agonists of the AP-1 signaling pathway (AID 1159526; calls by dose curve)
[18] = qHTS assay to identify small molecule agonists of the vitamin D receptor (VDR) signaling pathway - cell viability counter screen (AID 743224)
How it was run: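 Counter screen run in the same wells as the VDR-bla reporter assay: CellTiter-Glo luminescence, 30 min at room temperature, after 16 h compound treatment at 37C of cells pre-plated for 4 h.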

[19] = biological target: Vitamin D3 receptor (Homo sapiens) (UniProt P11473); assay: qHTS assay to identify small molecule antagonists of the vitamin D receptor (VDR) signaling pathway (AID 743223; active = well fitted inhibition curve with a large enough effect in the signal ratio in the repeat runs, not every such curve was filed as active; the % refers to the signal ratio)
How it was run: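 Fluorescence from LiveBLAzer B/G FRET substrate, read after 2 h at room temperature, reflects beta-lactamase reporter activity in VDR-bla cells treated 16 h at 37C with compounds and agonist 1alpha,25-dihydroxyvitamin D3 (3 nM final).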

Measured: Potency

CN(C)c1ccc(C=O)cc1
inactive: [1] | [2] | [3] | [4] | [5] | [6] | [7] | [8] | [9] | [10] | [11] | [12] | [13] | [14] | [15] | [16] | [17]

CN(C)C(=O)CNC(=O)Cc1ccccc1
inactive: [1] | [8] | [9] | [18] | [10] | [11] | [12] | [13] | [14] | [15] | [16] | [17]

Cc1c(I)c(=O)n(-c2ccccc2)n1C
inactive: [1] | [2] | [3] | [4] | [6] | [8] | [18] | [10] | [11] | [12] | [13] | [14] | [16] | [17]

Nc1ccc2cc(S(=O)(=O)O)cc(O)c2c1
inactive: [1] | [3] | [5] | [6] | [7] | [8] | [9] | [19] | [10] | [11] | [12] | [13] | [14] | [15] | [16] | [17]

CCOCCOC(=O)/C=C/c1ccc(OC)cc1
inactive: [1] | [3] | [6] | [7] | [8] | [9] | [19] | [18] | [10] | [11] | [12] | [13] | [14] | [15] | [16] | [17]

Cc1ccccc1C(=O)Nc1ccc(C(=O)N2CCCC(N(C)C)c3ccccc32)cc1 (stereo not given)
inactive: [1] | [3] | [6] | [7] | [8] | [9] | [18] | [11] | [12] | [13] | [14] | [15] | [16] | [17]

COCCOCCOCCOCCOCCO
inactive: [1] | [2] | [3] | [4] | [6] | [8] | [9] | [19] | [18] | [11] | [12] | [13] | [14] | [15] | [16] | [17]
